From the supplement of paper PMC13380429

Tested on: Vero E6 infected with SARS-CoV-2
Test: inhibition of SARS-CoV-2 cytopathic effect; higher = more antiviral protection, active = above 15
Settings: 48 h

Measured: inhibition of SARS-CoV-2 cytopathic effect

Cc1cc2c(cc1C(F)(F)F)N(C(=O)Nc1ccc(Oc3cccnc3C)nc1)CC2
inactive: 1 nM 0.45% | 8.33 nM 0.15% | 100 nM -0.25% | 833.33 nM 0.74% | 10000 nM -2.31%

CC(C(=O)O)c1ccc(CC2CCCC2=O)cc1 (stereo not given) [loxoprofen]
inactive: 1 nM 0.21% | 8.33 nM 3.24% | 100 nM 2.9% | 833.33 nM 0.82% | 10000 nM 2.16%

C#Cc1cncc([C@@H]2CCCN2C)c1 [altinicline]
inactive: 1 nM -3.46% | 8.33 nM -2.16% | 100 nM -1.9% | 833.33 nM -2.32% | 10000 nM 0.92%

Clc1ccccc1C(c1ccccc1)(c1ccccc1)n1cccn1
inactive: 1 nM 2.55% | 8.33 nM 1.8% | 100 nM -0.74% | 833.33 nM 1.1% | 10000 nM 0.33%

Cc1cn(-c2cc(NC(=O)c3ccc(C)c(Nc4nccc(-c5cccnc5)n4)c3)cc(C(F)(F)F)c2)cn1 [nilotinib]
inactive: 1 nM 3.96% | 8.33 nM 3.56% | 100 nM 3.11% | 833.33 nM 5.24% | 10000 nM 6.03%

COc1cc(Br)c(Nc2nc(-c3c(C)nc4ncccn34)cs2)c(Br)c1
inactive: 1 nM -0.04% | 8.33 nM 0.45% | 100 nM 1.74% | 833.33 nM -3.16% | 10000 nM 10.6%

CSc1ccccc1Nc1nc(N2CCNCC2)nc2c(NCC3CC3)ncnc12
inactive: 1 nM 1.44% | 8.33 nM 1.6% | 100 nM 1.17% | 833.33 nM 0.92% | 10000 nM -33.2%

O=C(c1ccc(C(=O)N2CCC(N3CCCC3)CC2)c(Nc2ccccc2)c1)N1CCC(N2CCCC2)CC1
inactive: 1 nM 0.43% | 8.33 nM -1.56% | 100 nM 0.31% | 833.33 nM -4.9% | 10000 nM -1.44%

CCCOc1ccc(Br)cc1-c1cc(-c2ccc(Cl)cc2)[nH]c1-c1ccncc1
inactive: 1 nM -1.64% | 8.33 nM 0.84% | 100 nM 0.25% | 833.33 nM -0.83% | 10000 nM -5.61%

COc1ccc(C(=O)Nc2sc3c(c2C(N)=O)CCCC3)cc1OC
inactive: 1 nM -0.36% | 8.33 nM -0.47% | 100 nM -3.78% | 833.33 nM -0.85% | 10000 nM 0.05%

CN(C)CC[C@@](O)(c1ccccc1)c1ccccc1Cl [clofedanol]
inactive: 1 nM 1.53% | 8.33 nM 1.3% | 100 nM 1.86% | 833.33 nM 1.12% | 10000 nM 2.42%

CCc1ccc(Cc2ccc3c(c2)[C@]2(OC3)O[C@H](CO)[C@@H](O)[C@H](O)[C@H]2O)cc1 [tofogliflozin]
inactive: 1 nM -0.25% | 8.33 nM 0.93% | 100 nM 0.26% | 833.33 nM 1.52% | 10000 nM -0.4%

O=P(O)(O)C(Cl)(Cl)P(=O)(O)O [clodronic-acid]
inactive: 1 nM 0.55% | 8.33 nM 0.27% | 100 nM 0.5% | 833.33 nM 2.21% | 10000 nM -1.06%

CC(C)=CCC[C@](C)(O[C@@H]1O[C@H](CO)[C@@H](O)[C@H](O)[C@H]1O)[C@H]1CC[C@]2(C)[C@@H]1[C@H](O)C[C@@H]1[C@@]3(C)CC[C@H](O)C(C)(C)[C@@H]3CC[C@]12C [ginsenoside-C-K]
inactive: 1 nM 3.53% | 8.33 nM 3.09% | 100 nM 3.64% | 833.33 nM -0.21% | 10000 nM 2.52%

CN1CCC[C@@H]1CCO[C@](C)(c1ccccc1)c1ccc(Cl)cc1 [clemastine]
inactive: 1 nM 3.3% | 8.33 nM 4.37% | 100 nM 2.07% | 833.33 nM 0.78% | 10000 nM 0.68%

COc1cc2c(cc1Cc1cccc(Cl)c1F)c(=O)c(C(=O)O)cn2[C@H](CO)C(C)C [elvitegravir]
inactive: 1 nM 2.45% | 8.33 nM 1.56% | 100 nM 1.54% | 833.33 nM 1.67% | 10000 nM -6.71%

COc1ccc(CN2CCN(C(c3ccc(F)cc3)c3ccc(F)cc3)CC2)c(OC)c1OC [lomerizine]
inactive: 1 nM 1.2% | 8.33 nM -4.42% | 100 nM -2.46% | 833.33 nM -4.97% | 10000 nM -3.64%

CC(C)OC(=O)C1=CN(C(=O)c2ccc(F)c(F)c2)CC(C)(C)c2c1[nH]c1ccccc21
inactive: 1 nM -2.29% | 8.33 nM -1.15% | 100 nM -3.38% | 833.33 nM -4.11% | 10000 nM -3.87%
